This is a sample that favours compounds with a hit; in the whole collection about 2.9% have one here.
H9c2 protect: modulators protecting cardiomyocytes from myocardial damage; protection from H2O2 cell death, % at 20 µM; H9c2 cardiomyocytes, H2O2 injury protection, ATPLite, 2 h; 0.63% of 360,000 active;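 active = compounds giving at least 50% protection of heart cells from peroxide-induced death in the single-dose screen, raw or plate-pattern-corrected value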
HGIII-sPLA2 inh: Inhibits HGIII-sPLA2 liposome hydrolysis, primary screen | Q9NZ20 | QFRET BODIPY PC-A2 liposome hydrolysis, fluorescence | inhibition, % at 12.2 µM | 0.56% of 370,000 active | AID 743126;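 active = inhibition above mean plus 3 SD of compounds lying within the high and low control bounds, cut at about 19% in these data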
DAGLB inhibitor: diacylglycerol lipase beta (human) inhibition; Q8NCG7; HEK293T DAGLB membrane lysate, EnzChek fluorogenic substrate; inhibition, % at 5.17 µM; 0.059% of 340,000 active; AID 504411; in the data active = inhibition above about 34%
Myeloid diff 2: myeloid differentiation induction; ER-HoxA9 myeloid progenitors, lysozyme-GFP differentiation, flow cytometry; calls only at 10 µM; 1% of 360,000 active; AID 624256;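 active = normalized GFP-positive differentiation at or above the plate's own cutoff, the solvent-only control mean plus 3 SD; inconclusive = no clear call, values can overlap the other calls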;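 also: cells exposed to compound for four days before flow analysis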
ABHD5 PLIN5 PPI: inhibitors of human ABHD5-perilipin-5 interaction. AID 602281. Split G. princeps luciferase complementation, luminescence, 4 h. Q00G26+Q8WTS1. 0.78% of 360,000 active. inhibition, % at 4 µM;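 active = inhibition above the mean inhibition across every tested compound plus 3 SD, cut at about 22% in these data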
Rtt109 Vps75: blocks Candida albicans Rtt109/Vps75 acetyltransferase activity. Q5AAJ8. purified Rtt109/Vps75, ThioGlo CoA-SH fluorescence, 4 h. inhibition, % at 34.9 µM. 0.16% of 330,000 active. AID 540336;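 active = inhibition of at least 50% in every replicate; inconclusive = best replicate reaches 50% inhibition but some replicates fall short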
Target sequence (Q5AAJ8 whole entry, looked up): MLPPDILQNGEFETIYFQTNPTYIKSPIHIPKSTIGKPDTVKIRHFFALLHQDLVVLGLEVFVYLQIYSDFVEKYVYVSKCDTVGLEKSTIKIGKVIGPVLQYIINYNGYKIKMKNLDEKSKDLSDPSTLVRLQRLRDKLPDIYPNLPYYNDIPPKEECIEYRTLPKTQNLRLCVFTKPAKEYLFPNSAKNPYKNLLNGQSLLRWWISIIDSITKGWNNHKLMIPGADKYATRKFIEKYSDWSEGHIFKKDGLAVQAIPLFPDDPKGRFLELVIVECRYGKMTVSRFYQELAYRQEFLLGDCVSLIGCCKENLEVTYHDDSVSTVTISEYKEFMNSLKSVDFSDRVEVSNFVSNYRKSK
ABHD5 PLIN5 conf: confirmation of human ABHD5-PLIN5 interaction inhibitors | shares compounds with ABHD5 PLIN5 PPI | biochemical ABHD5-PLIN5 interaction, luminescence | inhibition, % at 4 µM | 67% of 2,200 active | AID 651612; in the data active = inhibition above about 23%
HNF4 counter: HNF4 split-luciferase signal hit, counter-screen; 77% of 2,200 active; inhibition, % at 4 µM; HNF4 dimerization, luminescence, biochemical; shares compounds with ABHD5 PLIN5 PPI;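 active = mean inhibition across replicate wells exceeding the computed hit threshold, cut at about 13% in these data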;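 also: light from luciferase halves that rejoin when HNF4 fusion proteins dimerize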
Of the large screens only hits and unclear results are named; the others gave an inactive call (follow-up assays come after a bar, where shown).

Cc1ccc(C(=O)NCC(=O)OCCOc2cccc(Cl)c2)cc1	none
O=C(/C=C/c1ccccc1)COC(=O)c1ccccc1	ABHD5 PLIN5 PPI 59 | ABHD5 PLIN5 conf 80 | HNF4 counter 92
Cc1cc(C)n(CC(=O)N2CCCC(N3CCN(Cc4ccc5c(c4)OCO5)CC3)C2)n1 (stereo unspecified)	none
COc1ccc(/C=C2/CSC/C(=C/c3ccc(OC)c(OC)c3)C2=O)cc1OC	ABHD5 PLIN5 PPI 55 (no result: Myeloid diff 2) | ABHD5 PLIN5 conf 81 | HNF4 counter 68
Cc1cc(C)cc(C(O)c2ncc(-c3ccc(Cl)cc3)[nH]2)c1 (stereo unspecified)	none (no result: DAGLB inhibitor, Rtt109 Vps75)
CCCc1ccc(C(O)c2ncc(-c3ccccc3)[nH]2)cc1 (stereo unspecified)	none (no result: DAGLB inhibitor, Rtt109 Vps75)
COc1ccccc1-c1cc(NC=O)c2ncc(-c3ccc(F)cc3)n2c1	none (no result: DAGLB inhibitor, Rtt109 Vps75)
CCOc1ccc(NC(=O)Cn2sc3nc(C)cc(C)c3c2=O)cc1	ABHD5 PLIN5 PPI 64 (no result: HGIII-sPLA2 inh, Rtt109 Vps75) | ABHD5 PLIN5 conf 45 | HNF4 counter 105
O=S(=O)(c1ccc(N=C2NN=C(c3cc(F)ccc3F)CS2)cc1)N1CCOCC1	none (no result: DAGLB inhibitor)
Cc1c(O)nc2ccccn2c1=O	none (no result: DAGLB inhibitor)
CCOC(=O)c1cc2c(=O)n3ccccc3nc2n(C(C)C)c1=NC(=O)c1ccco1	ABHD5 PLIN5 PPI 40.7 | ABHD5 PLIN5 conf inactive | HNF4 counter 23.7
COc1ccc(C[C@@H]2OC3(C=CC(=O)C=C3)O[C@H]2Cc2ccc(OC)cc2)cc1	Myeloid diff 2 active, ABHD5 PLIN5 PPI 99.5 (no result: HGIII-sPLA2 inh) | ABHD5 PLIN5 conf 103.7 | HNF4 counter 108.3
O=C(O)C(Cc1ccccc1)N1C(=O)C=CC1=O (stereo unspecified)	ABHD5 PLIN5 PPI 74.8 (no result: Rtt109 Vps75) | ABHD5 PLIN5 conf 67.0 | HNF4 counter 107.4
CCCCC(=O)NC(c1cccc([N+](=O)[O-])c1)c1ccc2cccnc2c1O (stereo unspecified)	Myeloid diff 2 inconclusive, ABHD5 PLIN5 PPI 33.4 | ABHD5 PLIN5 conf 28.8 | HNF4 counter inactive
OC1CCN(C(=S)Nc2ccc(Nc3ccccc3)cc2)CC1	none
CCOc1cc(/C=C\[N+](=O)[O-])ccc1OCC(=O)Nc1ccccc1C	Myeloid diff 2 inconclusive, ABHD5 PLIN5 PPI 55.3 (no result: HGIII-sPLA2 inh) | ABHD5 PLIN5 conf 95.6 | HNF4 counter 102.1
N#Cc1ccccc1Sc1ccccc1N	none (no result: HGIII-sPLA2 inh)
CCOc1ccccc1NC(=O)NC1(C(=O)N2CCOCC2)CCCCC1	none
COC(=O)c1c(C)[nH]c(C(=O)/C=C/c2cccc(Cl)c2)c1C	none
CC(C)N1CCc2c(sc(NC(=O)c3cc(-c4cccs4)nc4ccccc34)c2C(N)=O)C1	none (no result: HGIII-sPLA2 inh)
CC(C)(C)OC(=O)N1CCC(Cc2cc(-c3ccccc3)no2)(C(=O)O)CC1	none
COc1ccc(C(C(=O)NC2CCCCC2)n2c(=O)c(-c3cc4ccccc4[nH]3)nc3ccccc32)cc1 (stereo unspecified)	none (no result: H9c2 protect, DAGLB inhibitor, Rtt109 Vps75)
COc1ccc(C2=C(O)C(C)N(c3ccccc3)C2=N)cc1OC (stereo unspecified)	none
Cc1csc(N=Nc2ccc(N(C)C)cc2)[n+]1[O-]	ABHD5 PLIN5 PPI 28.7 (no result: Rtt109 Vps75) | ABHD5 PLIN5 conf 26.4 | HNF4 counter 31.6
COc1ccc(CN2[C@@H](CC(C)=O)c3ccc(/C=C/C(C)=O)cc3S2(=O)=O)cc1	ABHD5 PLIN5 PPI 34.7 | ABHD5 PLIN5 conf 70.4 | HNF4 counter 62.3
C#CCN(C[C@@H]1[C@@H](OC(=O)NCCCCCC)[C@@H](OC(=O)NCCCCCC)Cn2c(=O)ccc(=O)n21)S(=O)(=O)c1ccc(C)cc1	Myeloid diff 2 inconclusive, ABHD5 PLIN5 PPI 33.7 (no result: Rtt109 Vps75) | ABHD5 PLIN5 conf 55.8 | HNF4 counter inactive
Cc1ccccc1NC(=O)NC1CCCCC1C (stereo unspecified)	none (no result: Rtt109 Vps75)
Cn1nnnc1Sc1ncnc2scc(-c3cccc(C(F)(F)F)c3)c12	none
COCCNC(=O)c1cc2c(-c3ccccc3F)nn(C)c2s1	none
CCOc1ccc(CCN2C(=S)N([C@@H](Cc3ccc(O)cc3)CN3CCC[C@@H]3CN3C(=S)NC[C@@H]3CC(C)C)C[C@@H]2CC(C)C)cc1	ABHD5 PLIN5 PPI 27.7 (no result: DAGLB inhibitor, Rtt109 Vps75) | ABHD5 PLIN5 conf inactive | HNF4 counter inactive
COc1ccc2oc(=O)c(-c3nnc(NCc4ccco4)s3)cc2c1	Myeloid diff 2 inconclusive, ABHD5 PLIN5 PPI 59.7 | ABHD5 PLIN5 conf inactive | HNF4 counter 43.2

Screening data (PubChem BioAssay)
